Measurements reported in PubChem BioAssay (Tox21).
Inconclusive results are not listed. Unmarked numbers belong to inactive results. Activity calls are given as the source filed them. Calls follow the shape of the dose curve; as a rule, active = well fitted inhibition curve with a large enough effect in the repeat runs; inconclusive = weak or mixed curves; inactive = no such curve, though single readings can be large or run the other way.

Target: Cytochrome P450 2C9 (Homo sapiens) (UniProt P11712)
Assay: Cytochrome P450 Family 2 Subfamily C Member 9 (CYP2C9) small molecule antagonists: luciferase reporter qHTS assay (AID 1671198); also: nearly all actives have a fitted effect of over 50% in size
Conditions: P450-Glo CYP2C9 enzyme assay, luciferin luminescence; series mostly up to 115 µM; activity change, negative = inhibition: at the top concentration
Method in brief: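 P450-Glo proluciferin substrate with CYP2C9 enzyme; 10 min RT preincubation, then NADPH regeneration 1 h at 37C; luciferin detection reagent 20 min RT, luminescence in relative luminescence units.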
% is scaled to controls: 0 for no effect and ±100 for the full control effect; potency is read from the fitted curve at half-maximal effect.

Sequence of Cytochrome P450 2C9 (Homo sapiens) (P11712 whole entry, looked up): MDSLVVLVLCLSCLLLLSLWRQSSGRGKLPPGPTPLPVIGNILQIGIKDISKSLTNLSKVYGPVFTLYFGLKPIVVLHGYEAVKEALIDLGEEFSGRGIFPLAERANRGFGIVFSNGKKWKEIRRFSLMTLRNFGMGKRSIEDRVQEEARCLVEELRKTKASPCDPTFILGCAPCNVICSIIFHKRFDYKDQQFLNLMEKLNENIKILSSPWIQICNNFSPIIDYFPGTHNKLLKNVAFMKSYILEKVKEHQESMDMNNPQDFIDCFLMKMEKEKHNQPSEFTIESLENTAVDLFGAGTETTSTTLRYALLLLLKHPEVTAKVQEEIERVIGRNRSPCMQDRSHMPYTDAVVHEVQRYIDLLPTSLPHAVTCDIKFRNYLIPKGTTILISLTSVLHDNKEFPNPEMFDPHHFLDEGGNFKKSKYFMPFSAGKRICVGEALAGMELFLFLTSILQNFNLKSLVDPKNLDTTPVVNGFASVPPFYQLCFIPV

SMILES | activity change, negative = inhibition | Potency
CCSC(=O)N(CC)CC | -9.45% | 
C1=CCC2CC=CC2C1 (stereo not drawn) | -13.9% | 
Cc1c[nH]c2ccccc12 | 24.6% [at 53 µM] | 
CC(=O)OCCC1CCCCC1 | -5.2% | 
C1CCCCC1 | -1.62% | 
CCCCCCCC(=O)OCCCCCC | -5.56% | 
C=C(C)c1ccccc1 | -12.9% | 
COC(C)(C)OC | -0.0848% | 
CCCCCCC(CO)CCCC (stereo not drawn) | -11% | 
Cc1ccccc1S(N)(=O)=O | -9.12% | 
CO[C@@H]1[C@@H](OC)[C@H](C)[C@@](O)(CC(=O)O)O[C@H]1[C@H](C)[C@H]1O[C@@]2(CC[C@@](C)([C@H]3CC[C@@](C)([C@@H]4O[C@@H]([C@H]5O[C@](C)(O)[C@H](C)C[C@@H]5C)C[C@@H]4OC4C[C@H](OC)[C@@H](OC)[C@H](C)O4)O3)O2)C[C@H](O)[C@H]1C (stereo partly drawn) | -17% [at 53 µM] | 
COc1ccc(-c2cc(=S)ss2)cc1 |  | 12.3 µM (active)
CCCc1nc2c(C)cc(-c3nc4ccccc4n3C)cc2n1Cc1ccc(-c2ccccc2C(=O)O)cc1 |  | 7.76 µM (active)
CC(C)C(=O)OCCOc1ccccc1 |  | 39.9 µM (active)
CCCCCCCCCCCCCCN(C)C | -16.9% [at 23.6 µM] | 
CNc1c2c(nn1C)CCCC2 | 12.8% [at 53 µM] | 
COc1cc(S(=O)(=O)Nc2ccccc2)c(OC)cc1N |  | 35.6 µM (active)
CCN(CC)CCOc1ccccc1C(=O)CCc1ccccc1 | -15% [at 53 µM] | 
CC(C(=O)O)c1ccc(C(=O)c2cccs2)cc1 (stereo not drawn) |  | 7.76 µM (active)

SMILES | activity change, negative = inhibition | Potency
NC(=O)CCCCC(N)=O | -1.95% | 
CC(CO)(CO)C(=O)O | -9.52% | 
CC(=O)c1ccc[nH]1 | -17.2% | 
Oc1cccc2[nH]ccc12 |  | 15.5 µM (active)
COc1ccc(C)cc1 | -7.2% | 
C=Cc1ccc(OC(C)=O)cc1 | -20.5% | 
O=C(O)CNC(=O)c1ccccc1I | 4.78% [at 53 µM] | 
Cc1ccc(Nc2c(F)cccc2Cl)c(CC(=O)O)c1 |  | 17.4 µM (active)
Cc1cn([C@H]2C[C@H](F)[C@@H](CO)O2)c(=O)[nH]c1=O | 2.36% [at 53 µM] | 
CCCCCCCCCCCC(=O)OCC(O)CO (stereo not drawn) |  | 39.9 µM (active)
CC(C)N=C=NC(C)C | 0.518% | 
O=C1OC[C@H](Cc2cccc(O)c2)[C@H]1Cc1cccc(O)c1 |  | 13.5 µM (active)
C[C@@H]1[C@H](O)[C@@H](C)/C=C/C=C\C=C\C=C\C=C\C=C\C=C\[C@H](O[C@@H]2O[C@H](C)[C@@H](O)[C@H](N)[C@@H]2O)C[C@@H]2O[C@](O)(C[C@@H](O)C[C@@H](O)[C@H](O)CC[C@@H](O)C[C@@H](O)CC(=O)O[C@H]1C)C[C@H](O)[C@H]2C(=O)O (stereo in doubt) | -9.73% | 
CC/C=C\C/C=C\C/C=C\CCCCCCCC(=O)OCC |  | 40.9 µM (active)
CCOc1ncc(F)c(=O)[nH]1 | -7.42% [at 53 µM] | 
CC[C@H]1OC(=O)[C@H](C)[C@@H](O[C@H]2C[C@@](C)(OC)[C@@H](O)[C@H](C)O2)[C@H](C)[C@@H](O[C@@H]2O[C@H](C)C[C@H](N(C)C)[C@H]2O)[C@](C)(O)C[C@@H](C)CN(C)[C@H](C)[C@@H](O)[C@]1(C)O | -1.35% [at 53 µM] | 
NC(=O)c1ccccc1[N+](=O)[O-] | 4.28% | 
CC(C)CC(O)CC(C)C | 0.927% | 
CC(=O)OC(C)C[N+](C)(C)C (stereo not drawn) | -10.1% [at 53 µM] | 
